Source: PubChem BioAssay
Nrf2 ARE act = Nrf2 pathway activation. 0.31% of 410,000 active. Potency, µM (highest dose often 46.1 µM), without a hit: at the highest dose activation, actives largely listed as activators. AREc32 ARE-luciferase reporter (MCF7-derived line), luminescence, 24 h; note: potency is the fitted concentration of half-maximal effect; % of control where 0% means no effect; nearly all actives have a fitted effect of over 65% in size
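AREc32 cells carrying an ARE-driven firefly luciferase, 1000 cells/well in OPTI-MEM with 5% FBS, dosed after overnight attachment and incubated 24 hr at 37 deg C. Steady-Glo luminescence read after 30 min at RT.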
LDHA inh = blocks human lactate dehydrogenase A; purified LDHA, NADH/diaphorase-resazurin fluorescence; active compounds read low; AID 1347041; activity change, % (values are at about 110 or 230 µM); 0.15% of 480,000 active; in the data active = activity change below about -30%; inconclusive = mostly about -25% to -30%;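 note: plate controls were DMSO wells for no effect and wells without enzyme for full effect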
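Resorufin fluorescence (ex540/em590), read at 0 and 20 min after diaphorase/resazurin addition, reports the NADH left after a 5 min room-temperature reaction of 2 nM human LDH5 with 0.06 mM NADH and 0.2 mM pyruvate.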
IDH1 R132H inh = human IDH1 R132H inhibition; IDH1-R132H enzyme, NADPH consumption, diaphorase/resazurin fluorescence; Potency, µM (series often up to 76.6 µM), for the others: top-dose activity change, negative = inhibition, actives largely listed as inhibitors; 0.093% of 390,000 active; AID 602179; note: potency is the fitted concentration of half-maximal effect; % is set by controls: 0 for no effect and ±100 for the full control effect; nearly all actives have a fitted effect of over 65% in size
Target sequence (O75874 whole entry R132H, stated change not applied): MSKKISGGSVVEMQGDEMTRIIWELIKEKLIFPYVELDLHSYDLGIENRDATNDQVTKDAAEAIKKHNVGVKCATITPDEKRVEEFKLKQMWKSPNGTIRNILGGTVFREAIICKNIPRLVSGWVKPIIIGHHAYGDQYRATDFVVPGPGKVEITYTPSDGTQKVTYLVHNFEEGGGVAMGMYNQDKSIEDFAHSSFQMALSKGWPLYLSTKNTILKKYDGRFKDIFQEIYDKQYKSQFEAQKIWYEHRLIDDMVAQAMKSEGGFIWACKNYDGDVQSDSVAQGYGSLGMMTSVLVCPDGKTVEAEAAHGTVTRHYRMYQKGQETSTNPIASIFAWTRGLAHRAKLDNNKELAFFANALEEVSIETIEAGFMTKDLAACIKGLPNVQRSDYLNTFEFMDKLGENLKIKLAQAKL
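IDH1-R132H (0.5 ug/mL) preincubated 30 min with compound, then NADPH (0.016 mM) and alpha-KG (2 mM) added; 80 min at RT, pH 7.5. Remaining NADPH coupled via diaphorase/resazurin to fluorescence (540/590 nm); concentration-response curves normalized to no-enzyme control.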
Nrf2 block = blocks Nrf2 signaling; A549 ARE-Fluc reporter, luciferase luminescence, 18-24 h; Potency, µM (titrated, usually from 46 µM), inactives show at the highest dose activity change, negative = inhibition, usual class: inhibitors; 2.1% of 360,000 active; note: potency is the fitted concentration of half-maximal effect; % is set by controls: 0 for no effect and ±100 for the full control effect; nearly all actives have a fitted effect of over 60% in size
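Nrf2 activity is the BugLite luminescence, read 15 min after reagent at room temperature, following CellTiter-Fluor cytotoxicity readout (30 min, 37C). Compound titrations were applied for 18-24 h to 5000 A549 ARE_Fluc cells/well in 5% FBS OPTI-MEM.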
A549 viability = counter-screen for Nrf2 inhibitors: cytotoxicity in A549 cells; A549 ARE-Fluc cells, CellTiter-Fluor viability, 18-24 h; Potency, µM (highest dose often 46 µM), for inactives: at the highest dose activity change, negative = cytotoxicity, usual class: inhibitors; 0.16% of 390,000 active; AID 504648; note: potency is the fitted concentration of half-maximal effect; % is set by controls: 0 for no effect and ±100 for the full control effect
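A549 ARE-Fluc cells in 5% FBS OPTI-MEM, 5000 cells/well, rested 2 h then exposed to compounds in concentration-response for 18-24 h at 37 °C. Viability by CellTiter-Fluor fluorescence (Ex 405/Em 525) after 30 min; luciferase luminescence (BugLite, 15 min, RT) read afterwards.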
ALOX12 inh = inhibitors of human 12S-lipoxygenase ALOX12 | purified 12hLO, xylenol orange hydroperoxide absorbance | Potency, µM (titrated, usually from 108 µM), without a hit: at the top dose activity change, negative = inhibition, most hits filed as inhibitors | 1.1% of 580,000 active; note: potency is the fitted concentration of half-maximal effect; % is set by controls: 0 for no effect and ±100 for the full control effect
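Purified human 12hLO at 150 nM in 25 mM Hepes, 0.01% Triton X-100, pH 7.0, preincubated 15 min at room temperature with compound. Reaction started with 40 uM arachidonic acid, 30 min at room temperature. Hydroperoxide measured by Fe-xylenol orange, 573/405 nm absorbance ratio.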
Numbers without * were called inactive; i = inactive; ? = inconclusive; / = no result given; [ ] = another dose, or the depositor's remark. Most compounds without a hit are left out; they make up all but 2.7% or so of the library. Unless noted, calls come from the whole dose curve; as a rule, active = well fitted curve in the direction sought with a large enough effect; inconclusive = small, poorly fitted or top-dose-only effect, or another doubt; inactive = no such curve, though single readings can be large; an effect the other way counts as inactive or inconclusive.

SMILES | Nrf2 ARE act | LDHA inh | IDH1 R132H inh | Nrf2 block | A549 viability | ALOX12 inh
C/C(=N\NC(=S)NCc1ccccc1)c1ccc2c(c1)OCCO2 | 8% | -1 | -3% | ? | ? | 35µM*
c1ccc(-c2nc(-c3ccncc3)no2)cc1 | 11µM* | -8 | -8% | ? | -11% | 2%
COc1ccc(C(=O)CC2OC(=O)c3ccccc32)cc1OC (stereo not drawn) | ? | -3 | -5% | 5% | -2% | 1%
COCc1c(C(=O)N2CCN(Cc3nc4ccccc4s3)CC2)oc2ccccc12 | 5% | -33* | 5% | 12% | -5% | ?
CN1C(=O)N(C)N(Cc2ccccc2)C(=O)N1Cc1ccccc1 | / | / | / | / | / | 10%
Nc1n[nH]c(=S)n1-c1ccc(Cl)cc1 | 0% | 1 | 0% | 2% | 0% | ?
O=c1[nH]c(-n2cccc2)c(-c2c(-c3ccc4ccccc4c3)[nH]c3[nH]c(=O)[nH]c(=O)c23)c(=O)[nH]1 | / | 2 | / | / | / | ?
Fc1cccc(/C=C/c2nc3ccccc3o2)c1 | / | 3 | / | / | / | -6%
O=C(NC1CC1)c1cccc(NS(=O)(=O)c2ccc(C(F)(F)F)cc2)c1 | / | -8 | / | / | / | -10%
CC1(c2ccccc2)N(Cc2ccccc2)C(=O)OC12CCN(Cc1c[nH]c3ccccc13)CC2 (stereo not drawn) | / | / | / | / | / | 45µM*
CCCNS(=O)(=O)c1cccn1-c1ncc(C(F)(F)F)cc1Cl | 0% | -3 | 6% | -11% | -7% | ?
CSCCC(NC(=O)c1ccc(Cl)cc1)C(=O)OCC(C)=O (stereo not drawn) | 0% | 0 | 3% | ? | -1% | -1%
O=C(N/N=C/c1ccc(OC(F)F)cc1OC(F)F)c1ccc(Br)cc1 | 3% | -6 | -1% | 16% | 1% | 0%
CC1=C(C(=O)OCc2ccc3c(c2)OCO3)C(c2ccc(Cl)cc2)NC(=O)N1 (stereo not drawn) | 0% | 2 | ? | 7.3µM* | ? | 4%
C=CCn1c(C)cc(-c2csc(N)n2)c1C | 0% | 12 | 1% | / | -12% | ?
Cc1nn(C(C)C(=O)N2CCN(c3ccc(Cl)cc3)CC2)c(=O)c2cc3occc3n12 (stereo not drawn) | 3% | -1 | 3% | 21µM* | -13% | -21%
CCN(CC)CCC(c1ccc2c(c1)OCO2)c1c(OC)cc(OC)c2ccc(=O)oc12 (stereo not drawn) | 11% | 0 | -4%[38.3 µM] | 7% | 16µM* | -2%
O=C(NCCc1ccc(Cl)cc1)c1cc2ccccc2oc1=O | / | -13 | / | / | / | ?
O=C1Nc2ccccc2Nc2ccc([N+](=O)[O-])cc21 | 3% | 24 | 10% | 10µM* | -14% | -27%
Cc1ccc(NC(=O)CSc2ncc(-c3ccc(F)cc3)o2)c(C)c1 | / | -1 | / | / | / | ?
Cc1cccc(C)c1N=C1NN=C(c2ccc3c(c2)CCN3S(C)(=O)=O)CS1 | / | 4 | / | / | / | ?
Cc1ccccc1Nc1nc(-c2cc3ccccc3oc2=O)cs1 | / | -2 | / | / | / | -51%
CC(C(=O)NCc1ccc(F)cc1)n1ccc2cc(S(=O)(=O)N3CCCC3)ccc21 (stereo not drawn) | -1% | -1 | 12% | 21µM* | -17% | -8%
CC(=O)N1CCc2c(sc3c2c(=O)n(Cc2ccccc2)c(=O)n3Cc2ccccc2F)C1 | -1% | -8 | ? | 16µM* | -18% | 0%
CC(=O)Nc1ccc(NC(=O)COc2cccc(F)c2)c(C(F)(F)F)c1 | / | 3 | / | / | / | ?
SMILES | Nrf2 ARE act | LDHA inh | IDH1 R132H inh | Nrf2 block | A549 viability | ALOX12 inh
N#C/C(=C\c1ccc(N2CCOCC2)o1)c1nc2ccccc2[nH]1 | 4% | 15 | -2% | ? | ? | 119%
O=C(CSc1ccc2ccccc2n1)N(C1CCCC1)C1CCS(=O)(=O)C1 (stereo not drawn) | / | 11 | / | / | / | -20%
COc1ccccc1NC(=O)Cc1csc(NC(=S)Nc2ccccc2)n1 | 3% | 9 | -5% | 21µM* | 18µM* | 18µM*
CC(C)NC(=O)c1ccccc1I | / | -8 | / | / | / | 16%
CCCc1noc(-c2ccn3c(CNC(=O)Cc4cccc(OC)c4)nnc3c2)n1 | / | / | / | / | / | 45µM*
COc1ccccc1N1CCN([C@@H]2[C@H](O)[C@H](CO)O[C@@H]2CNC(=O)c2cccc(F)c2)CC1 | / | / | / | / | / | -16%
CCN(CC)C(=O)c1c(NC(=O)c2ccccc2)sc(C)c1C | 3% | -1 | 5% | 4% | -4% | 164%[57.4 µM]
Cc1ccc(C(=O)NCC(c2ccco2)N2CCc3ccccc3C2)cc1 (stereo not drawn) | 0% | 0 | 1% | -9% | -8% | 8.9µM*
O=c1c2ccccc2nc(SCc2ccccc2)n1Cc1ccco1 | 4% | -1 | 5% | -26% | -2% | 24%
Nc1ccc(-c2cc(C(=O)O)c3ccccc3n2)cc1 | / | ? | / | / | / | 18µM*
O=C(O)c1cc(-c2ccco2)nc2ccccc12 | 6% | 0 | 12% | 18% | -6% | 7.1µM*
CC(=O)Nc1ccc(/C=C/c2ccncc2)cc1 | / | 3 | / | / | / | /
Cc1ccc(CN(Cc2ccco2)C(=S)NCC(=O)NCc2cccnc2)cc1 | 1% | -7 | -6% | 7.3µM* | -10% | -27%
Cc1sc2ncn(CC(=O)N3CCN(c4ccc(F)cc4)CC3)c(=O)c2c1S(=O)(=O)N1CCC(C)CC1 | -1% | -2 | -18% | -2%[9.27 µM] | -10% | -12%
COc1ccc(-c2nc3cc(NC(=S)NC(=O)Cc4ccccc4)ccc3o2)cc1 | 0% | -2 | 2% | -3% | -5% | 28µM*
CN(CC(=O)Nc1ccc(F)c(F)c1F)C(=O)/C=C/c1ccco1 | 13µM* | -4 | 0% | -7% | 1% | -21%
OCC1(Cc2ccc(Cl)cc2)CCN(CCCc2ccccc2)CC1 | 6% | -4 | -4% | -7% | -1% | 3.2µM*
Cn1c(/C(C#N)=C(\O)c2ccccc2Cl)nc2ccccc21 | 13% | -3 | 11% | ? | 2% | i
CC(OC(=O)c1cccn1C)C(=O)Nc1ccc2c(c1)OCO2 (stereo not drawn) | 2% | 4 | -1% | 26µM* | 1% | -6%
COC(=O)[C@@H](NC(=O)c1cnc(C)cn1)C(C)C | / | 3 | / | / | / | ?
O=S(=O)(c1ccc(F)c(F)c1)N1CCN(CCc2ccccc2)CC1 | 4% | 1 | 9% | 23µM* | 0% | 0%
Cc1ccc(N2CCN(S(=O)(=O)c3c(C)[nH]c(=O)[nH]c3=O)CC2C)cc1 (stereo not drawn) | 0% | -18 | -6% | / | 12% | -20%
Cc1cccc(NC(=S)NC2CCCC(C)C2C)c1 (stereo not drawn) | / | 1 | / | / | / | ?
CCCC(=O)O[C@]1(C(=O)COC(=O)CC)CC[C@H]2[C@@H]3CCC4=CC(=O)CC[C@]4(C)[C@H]3[C@@H](O)C[C@@]21C | / | / | / | / | / | -5%[12.5 µM]
COCC(=O)N1CCC(c2nn(-c3ccc(Cl)cc3)c(=O)[nH]2)CC1 | / | / | / | / | / | -3%
